Some of the results follow. Activity calls are given as the source filed them.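 The calls were made as follows: active = a half-inhibiting concentration could be measured and was below 100 µM; inactive = the rest.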

For the assay, the system named is Thioredoxin reductase 1 (TXNRD1), rat. Kind of assay: qHTS Assay for Inhibitors of Mammalian Selenoprotein Thioredoxin Reductase 1 (TrxR1): DTNB Assay. The note with it: purified TrxR1, DTNB reduction, A412. An excerpt:
The selenoprotein thioredoxin reductase (TrxR; EC 1.8.1.9) is a FAD containing homodimeric pyridine nucleotide-disulfide oxidoreductase with many cellular roles. Together with NADPH and its prime substrate thioredoxin (Trx), the enzyme forms the core of the Trx system. The mammalian Trx system exerts a wide spectrum of functions including redox regulation, antioxidant defense, regulation of transcription factors as well as support of cell growth and replication. Many of these functions involve the reduction of Trx, which may subsequently reduce a number of different substrates including ribonucleotide reductase, peroxiredoxins or NFkB. Mammalian TrxR itself also has a broad substrate specificity, reducing both protein and non-protein substrates, including low molecular weight compounds such as dehydroascorbate, lipoic acid, ubiquinone, and juglone. In addition, several drugs in clinical use for anticancer treatment are indeed known to target TrxR1. This orthogonal DTNB assay seeks to further characterize cherry picks. NIH Molecular Libraries Probe Production Network [MLPCN] NIH Chemical Genomics Center [NCGC] MLPCN Grant: MH090846 Assay Provider: Elias Arner, Karolinska Institute
15 nM TrxR1 is reduced by 250 microM NADPH in TE buffer [50 mM Tris-HCl (pH 7.5), 2 mM EDTA] in a 96-well microtiter plate. Compounds are then added and incubated for 30 min at 30 degrees C. During compound incubation, NADPH consumption is followed by the decrease in absorbance at 340 nm using a VersaMax microplate reader (Molecular Devices) to determine substrate potential of the compound. DTNB is subsequently added to a final concentration of 2.5 mM, and the formation of TNB- is followed at 412 nm at 30 degrees C to assess inhibitory activity of the compound.
A general note: Quantitative high-throughput screening tests each substance at several concentrations.
For `CC1CCN(C(=O)c2ccc(S(=O)(=O)Cc3cc(F)ccc3F)c([N+](=O)[O-])c2)CC1`, the Potency was 0.317 µM (active).
In the case of `Cc1ccccc1-c1nc(CS(=O)(=O)CC(=O)N2CCc3ccccc3C2)c(C)o1` it was 0.292 µM (active); in that of `O=C(/C=C/c1ccco1)Nc1cccc(-c2nc3ccccc3[nH]2)c1`, 10.3 µM (active).

(Values after PubChem BioAssay AID652256 (National Center for Advancing Translational Sciences (NCATS), 2013).)
